PLC-gamma1 inh: PLC-gamma1 (human) inhibition, primary screen | purified PLC-gamma1, fluorogenic substrate, fluorescence | inhibition, % at 12.2 µM | 370,000 tested, 0.84% active; in the data active = inhibition above about 9.5%
PLCb3 inh: inhibitors of human phospholipase C beta3; Purified PLC-beta3, fluorogenic substrate, fluorescence; AID 720704; Q01970; inhibition, % at 12.2 µM; 370,000 tested, 0.18% active; in the data active = inhibition above about 11%
ADAM17 inh: ADAM17 inhibition, QFRET primary screen; recombinant ADAM17, EDANS/DABCYL FRET peptide cleavage; inhibition, % at 6.95 µM; 370,000 tested, 0.83% active; P78536; AID 720648;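 active = inhibition above the mean of compounds lying between control limits plus 3 SD, set per campaign, cut at about 8.5% in these data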
ADAM10 inh: inhibits human ADAM10. 370,000 tested, 0.62% active. recombinant ADAM10, EDANS/DABCYL FRET peptide cleavage, 3 h. inhibition, % at 7 µM. AID 720582. O14672;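 active = inhibition above a per-campaign cutoff equal to the mean of compounds falling between control-based bounds plus 3 SD, cut at about 20% in these data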
proKLK7 act: activates the human kallikrein-7 zymogen; 370,000 tested, 0.9% active; activation, % at 7 µM; purified proKLK7, EDANS-DABCYL substrate fluorescence; 100% is mature enzyme control, 0% vehicle; AID 652039;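 active = activation above the mean of all tested compounds plus 3 SD, computed per campaign excluding outliers beyond control limits, cut at about 13% in these data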
KLK7 act conf: confirmation of human kallikrein-7 zymogen activators | shares compounds with proKLK7 act | 3,200 tested, 68% active | purified proKLK7, EDANS-DABCYL substrate fluorescence; scaled: vehicle 0, mature enzyme 100 | activation, % at 7 µM;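 active = activation, as change over the incubation, above the mean of all tested compounds plus 3 SD, cut at about 13% in these data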
EDANS interfere: optically interferes with EDANS-DABCYL signal, flagging KLK7 hits | activation, % at 7 µM | EDANS-DABCYL substrate fluorescence interference, no enzyme, 4 h; solvent 0%, active enzyme control 100% | shares compounds with proKLK7 act | 3,200 tested, 80% active | AID 686952;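 active = activation above the all-compound mean plus 3 SD, ignoring values outside control-based bounds, cut at about 4.8% in these data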;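 note: value is the 4 h activation minus the activation read at time zero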
K7 EDANS ctr: optically interferes with EDANS-DABCYL fluorescence, kallikrein-7 activator counter-screen; shares compounds with proKLK7 act; EDANS-DABCYL peptide fluorescence interference, no enzyme; EC50, µM; 250 tested, 20% active;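 active = compounds that raise the fluorescence signal in this interference counterscreen, with EC50 at or below 10 µM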;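 note: intact quenched peptide substrate alone read at 355 nm excitation and 520 nm emission; signal is fluorescence gain from T0 to T4 after four hours at room temperature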
ADAM10 confirm: human ADAM10 inhibition, confirmation | inhibition, % at 6.95 µM | ADAM10 QFRET peptide cleavage, EDANS fluorescence | AID 743208 | 2,100 tested, 1% active | shares compounds with ADAM10 inh;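 active = inhibition above about 20% chosen separately for each screening run, limit read from the data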
ADAM17 ctr: inhibits human ADAM17 in ADAM10 exosite counter-screen; 2,100 tested, 0.5% active; inhibition, % at 6.95 µM; ADAM17 QFRET peptide cleavage, EDANS fluorescence; shares compounds with ADAM10 inh;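 active = mean triplicate inhibition above the solvent-only control wells' mean plus 3 SD, cut at about 12% in these data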
Of the large screens only hits and unclear results are named; the others gave an inactive call (follow-up assays come after a bar, where shown). Only some compounds are listed: those with a hit (about 2.9% of all), similar ones and a draw of the others.

COC(=O)C1=C(c2cccc(OCc3ccccc3)c2)C[C@@H]2CC[C@H]1N2C(=O)NCc1ccc([N+](=O)[O-])cc1	ADAM10 inh 26 | ADAM10 confirm inactive | ADAM17 ctr inactive
NC(=Nc1ccccc1)NN=Cc1c[nH]c2ccccc12	none
COc1cc2c(cc1OC)C(c1c(O)n(CCc3ccccc3)c(=S)[nH]c1=O)NCC2 (stereo not given)	proKLK7 act 95 | KLK7 act conf 85 | EDANS interfere 84
Cc1ccc2c(c1)=NC(=O)/C(=C/c1c(O)[nH]c(=O)[nH]c1=O)C=2	proKLK7 act 18 | KLK7 act conf 46 | EDANS interfere 45
COP(=O)(OC)C(C)NC(=O)OCc1ccccc1 (stereo not given)	none (no result: proKLK7 act)
CCN1C(=O)C(=Cc2ccc(N3CCOCC3)o2)C(=O)N(CC)C1=S	ADAM10 inh 25 | ADAM10 confirm inactive | ADAM17 ctr inactive
COC(=O)C1=C(c2ccccc2OCc2ccccc2)C[C@@H]2CC[C@H]1N2C(=O)NCc1ccc(C(C)(C)C)cc1	ADAM10 inh 25 | ADAM10 confirm inactive | ADAM17 ctr inactive
CC[C@@H](CO)NC(=O)[C@@H]1C=C2c3cccc4[nH]cc(c34)C[C@H]2N(C)C1	proKLK7 act 19 | KLK7 act conf inactive | EDANS interfere inactive
Cc1cccc(C(C)c2cnc[nH]2)c1C (stereo not given)	none
CCOc1ccccc1OCC(=O)Nc1ccc(Cl)cc1C(=O)c1ccccc1	none
O=C(COC(=O)c1cccc(O)c1)Nc1ccc(Cl)cc1C(=O)c1ccccc1	ADAM10 inh 23 | ADAM10 confirm inactive | ADAM17 ctr inactive
Cc1c(CCC(=O)N2C[C@H]3C[C@@H](C2)c2cccc(=O)n2C3)c(=O)oc2c(C)c(O)ccc12	proKLK7 act 84 | KLK7 act conf 73 | EDANS interfere 78
CC1(C)CC(=O)c2cc(OCC(=O)N3CCN(Cc4ccccc4)CC3)ccc2O1	none
CC(C)S(=O)(=O)N1Cc2ccc(Br)cc2-n2nncc2C1	none
CCCCNC(=O)c1c(N)n(CCCOC)c2nc3ccccc3nc12	none
CC1(O)CCC2C3CCC4=CC(=O)CCC4=C3C=CC21C (stereo not given)	proKLK7 act 14 | KLK7 act conf 13 | EDANS interfere 23
COc1cc2oc(=O)c(CC(=O)N3C[C@H]4C[C@@H](C3)c3cccc(=O)n3C4)c(C)c2cc1Cl	none
COc1ccc(C2CC(c3c(O)n(CCc4ccccc4)c(=O)[nH]c3=O)=NN2)cc1OC (stereo not given)	none
CN1C[C@H](O)[C@H]2C[C@@H]1c1ccccc1O2	none
COc1ccc(CC(=O)N2C[C@H]3C[C@@H](C2)c2cccc(=O)n2C3)cc1	none
CCCCCCC(C)(C)c1ccc([C@@H]2C[C@H](O)CC[C@H]2CCCO)c(O)c1	ADAM10 inh 27 | ADAM10 confirm inactive | ADAM17 ctr inactive
CCOC(=O)c1c(N)n(CCCOC(=O)c2ccco2)c2nc3ccccc3nc12	proKLK7 act 39 | KLK7 act conf 63 | EDANS interfere 64
O=C(NC(CCC(O)CO)P(=O)(Oc1ccccc1)Oc1ccccc1)OCc1ccccc1 (stereo not given)	none
CCCCCN1C(=O)c2cc(OC)ccc2[C@@]2(C(=O)OCC)Cc3cc(OC)ccc3[C@@H]12	none
O=C(NCCN1CCC2(CC1)C(=O)NCN2c1cccc(F)c1)c1ccc2ccccc2c1	none
CCN1CCN(C(=O)COc2ccc3c(c2)C(=O)CC2(CCN(C(C)=O)CC2)O3)CC1	proKLK7 act 36 | KLK7 act conf 82 | EDANS interfere 63 | K7 EDANS ctr inactive
Cc1c(CC(=O)N2C[C@H]3C[C@@H](C2)c2cccc(=O)n2C3)c(=O)oc2c(C)c(O)ccc12	proKLK7 act 65 | KLK7 act conf 68 | EDANS interfere 72
CC1=Nc2ccccc2/C1=C/c1c(O)[nH]c(=O)[nH]c1=O	none
Cc1cc(N2CCNC[C@H]2C)ccc1N1CC[C@H](O)C1	none
COC(=O)C12CCc3c(ccc4cc(OC)ccc34)C1=CC(=O)C2 (stereo not given)	proKLK7 act 93 | KLK7 act conf 65 | EDANS interfere 79
COCCCn1c(N)c(C(=O)OCCOC)c2nc3ccccc3nc21	proKLK7 act 84 | KLK7 act conf 71 | EDANS interfere 78
O=c1[nH]c(=O)n(CCC2=CCCCC2)c(O)c1C=NCCCn1ccnc1	none
CCOC(=O)c1c(NS(=O)(=O)c2ccccc2)n(CCCOC)c2nc3ccccc3nc12	proKLK7 act 82 | KLK7 act conf 66 | EDANS interfere 70
Cc1c(CC(=O)N2C[C@H]3C[C@@H](C2)c2cccc(=O)n2C3)c(=O)oc2cc(O)c(Cl)cc12	proKLK7 act 73 | KLK7 act conf 60 | EDANS interfere 68
O=P(OCCCl)(OCCCl)OCCCl	none
COC(=O)c1ccc(NC(=O)CSc2nc3ccc(N4C(=O)C5C6C=CC(C6)C5C4=O)cc3s2)cc1 (stereo not given)	ADAM10 inh 25 | ADAM10 confirm inactive | ADAM17 ctr inactive
CCOc1ccc(-c2cc(C)[n+](CCN3CCOCC3)c(-c3ccc(OCC)cc3)c2)cc1	proKLK7 act 25 | KLK7 act conf 29 | EDANS interfere 28
COC(=O)C1=C(c2ccccc2OCc2ccccc2)C[C@@H]2CC[C@H]1N2C(=O)NCc1ccc(F)cc1	none
CCCC/C(C)=C/[C@@H](NP(=O)(c1ccccc1)c1ccccc1)c1ccccc1	ADAM10 inh 20 | ADAM10 confirm inactive | ADAM17 ctr inactive
O=C1NCN(c2ccccc2)C12CCN(C(CCc1ccccc1)c1nnnn1-c1ccc3c(c1)OCCO3)CC2 (stereo not given)	ADAM17 inh 11, ADAM10 inh 25 | ADAM10 confirm inactive | ADAM17 ctr inactive
O=C(NC1CCCCC1)N1Cc2cc(Br)ccc2-n2nncc2C1	none
CN(C)CCN=Cc1c(O)n(CCC2=CCCCC2)c(=O)[nH]c1=O	proKLK7 act 27 | KLK7 act conf inactive | EDANS interfere inactive
CCCCN1CCN(C(=O)COc2cc(=O)n(C)c3ccccc23)CC1	none

Screens from PubChem.
